Assay results as given in PubChem BioAssay.
Activity calls are given as the source filed them. Unless noted, no rule for the calls is given here.

Key:
[1] = tested on: Wnt5a (protein binding on small-molecule microarray); assay: small molecules binding Wnt5a protein – biophysical, small-molecule microarray, 635/667 nm fluorescence, primary screen (AID 1142); conditions: 635 nm fluorescence, higher = more signal;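 also: fluorescence read at 667 nm with signal to noise per printed feature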
[2] = ATP-based viability of Huh7 replicon cells – cell-based, CellTiter-Glo luminescence, basal, 48 h, cytotoxicity control for HCV replication inhibitor project, primary screen (AID 1143); conditions: higher = more signal, called active from +8 up or from −8 down;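 also: Huh7 hepatoma cells carrying a hepatitis C replication reporter with no stimulus; test concentration not given here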
[3] = Pseudomonas biofilm growth suppression – PAO1 strain, BacTiter-Glo luminescence, LB-PBS, primary screen (AID 1144); conditions: P. aeruginosa PAO1 biofilm, 12 h, higher = more signal
[4] = basal CRE-LacZ reporter activity in PC12 – cell-based, unstimulated, primary screen (AID 1145); conditions: no forskolin, luminescence, 4.5 h, higher = more signal, called active from +8 up or from −8 down
[5] = forskolin-driven CRE-LacZ activity in PC12 – cell-based, CRE-LacZ reporter, forskolin-stimulated, primary screen (AID 1146); conditions: luminescence, 4.5 h, higher = more signal, called active from +8 up or from −8 down;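 also: PC12 cells with 6xCRE LacZ reporter stimulated by forskolin 10 µM; beta-galactosidase reporter signal reflecting CREB driven transcription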
[6] = molecular target: Streptavidin (Streptomyces avidinii) (UniProt P22629); assay: compounds binding control protein streptavidin – biophysical, small-molecule microarray, 635/667 nm fluorescence, artefact control for SMM compound annotation, primary screen (AID 1147); conditions: higher = more signal;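 also: signal reflects streptavidin binding to arrayed compounds as a control protein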
[7] = probe aInhba binding on compound microarray – biochemical, small-molecule microarray, 635/667 nm fluorescence, primary screen (AID 1148); conditions: higher = more signal;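 also: score merges 667nm spot fluorescence with signal-to-noise for antibody binding to printed compounds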
Torsin-1A (Homo sapiens) [8] = molecular target: Torsin-1A (Homo sapiens) (UniProt O14656); assay: TOR1A wild-type binding on microarray – cell lysate, small-molecule microarray, lysate, 635/667 nm, primary screen (AID 1149); conditions: COS7 hTOR1A-WT lysate, 635 nm fluorescence, higher = more signal
Torsin-1A (Homo sapiens) [9] = molecular target: Torsin-1A (Homo sapiens) (UniProt O14656); assay: torsin A mutant lysate binding on microarrays – cell lysate, small-molecule microarray, COS7 lysate, 635/667 nm fluorescence, primary screen (AID 1150); conditions: COS7 hTOR1A mutant lysate, 635 nm fluorescence, higher = more signal;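 also: score pools 667 nm emission and signal to noise measuring lysate protein binding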
[10] = tested on: Sonic hedgehog protein (Shh); assay: Sonic hedgehog microarray binding compounds – biochemical, small-molecule microarray, 635/667 nm fluorescence, primary screen (AID 1151); conditions: 635 nm fluorescence, higher = more signal;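 also: Shh protein binding to compounds spotted on small-molecule microarray slides; score combines spot fluorescence intensity with signal-to-noise across triplicate slides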

Sequence of Streptavidin (Streptomyces avidinii) (P22629 whole entry, looked up): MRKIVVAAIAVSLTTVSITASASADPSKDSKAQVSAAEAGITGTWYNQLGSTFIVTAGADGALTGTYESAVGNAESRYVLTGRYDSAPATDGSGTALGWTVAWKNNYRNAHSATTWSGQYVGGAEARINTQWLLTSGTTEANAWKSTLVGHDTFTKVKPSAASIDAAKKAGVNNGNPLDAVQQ
Sequence of Torsin-1A (Homo sapiens) (O14656 whole entry, looked up): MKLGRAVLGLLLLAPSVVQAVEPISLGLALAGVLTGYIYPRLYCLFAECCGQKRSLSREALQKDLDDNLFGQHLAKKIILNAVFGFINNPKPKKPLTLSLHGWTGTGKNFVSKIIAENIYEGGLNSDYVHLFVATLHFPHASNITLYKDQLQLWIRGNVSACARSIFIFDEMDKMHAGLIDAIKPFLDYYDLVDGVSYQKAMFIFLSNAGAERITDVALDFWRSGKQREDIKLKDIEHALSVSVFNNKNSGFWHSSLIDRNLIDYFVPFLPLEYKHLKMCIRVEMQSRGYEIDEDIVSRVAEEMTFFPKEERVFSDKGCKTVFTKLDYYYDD

| SMILES | composite z-score [1] | z-score [2] | z-score [3] | z-score [4] | z-score [5] | composite z-score [6] | composite z-score [7] | composite z-score (Torsin-1A (Homo sapiens) [8]) | composite z-score (Torsin-1A (Homo sapiens) [9]) | composite z-score [10] |
| --- | --- | --- | --- | --- | --- | --- | --- | --- | --- | --- |
| O=C1N(Cc2ccccc2)c2ccccc2[C@@H]2OC(c3ccc(OCCCO)cc3)=N[C@]12CCS(=O)(=O)c1ccccc1 | 0.443 | -2.24 (inactive) | -0.19 (inactive) | 3.13 (inactive) | -0.406 (inactive) | 0.209 | -0.0719 | 0.216 | 0.726 | 0.695 |
| CCN(CC)c1ccc(N2CC=CC34O[C@@H]5C=CCCOC(=O)C5[C@H]3C(=O)N(CCCCCCO)[C@@H]4C2=O)cc1 (stereo not given in full) | -0.212 | -1.32 (inactive) | -1.35 (inactive) | -1.85 (inactive) | -0.716 (inactive) | -0.729 | -0.209 | 0.454 | 1.57 | -0.179 |
| COCCOC(=O)N1C(=O)[C@@]2(c3cc(C#CCC(C(=O)OC)C(=O)OC)ccc31)[C@H](c1ccccc1OCCO)N1[C@H](c3ccccc3)[C@H](c3ccccc3)OC(=O)[C@H]1[C@@H]2C(=O)NC[C@H](O)c1ccccc1 | 0.851 | -4.23 (inactive) | 0.166 (inactive) | -0.195 (inactive) | 2.22 (inactive) | 0.0919 | 0.158 | 0.555 | 0.389 | 1.98 |
| CC#CC(=O)Oc1ccccc1C=CC(=O)OCC | -0.0407 | -1.99 (inactive) | -1.69 (inactive) | -0.0696 (inactive) | 1.7 (inactive) | 0.066 | -0.206 | -0.402 | 0.222 | 0.0449 |
| CN1C(=O)C2C=CC(C(O)C3CC=CCC3)N(N(c3ccccc3)c3ccccc3)C2C1=O (stereo not given) | 0.155 | 0.909 (inactive) | 0.472 (inactive) | 0.629 (inactive) | 0.47 (inactive) | 0.184 | 0.027 | 0.36 | -0.368 | 0.0122 |
| CCCCCCc1nc(-c2ccc(OC)nc2)cc2c1[Si](C(C)C)(C(C)C)O[C@H]2c1ccccc1 | 0.323 | -0.295 (inactive) | 0.0731 (inactive) | 0.773 (inactive) | 0.03 (inactive) | 0.111 | 0.136 | 0.0114 | -0.234 | 1.21 |
| C=C(CCCC)/C(=C/C[C@H](OC(=O)c1ccncc1)c1ccccc1OCCO)c1cnc2ccccc2c1 | 0.265 | -0.401 (inactive) | 0.0698 (inactive) | -0.583 (inactive) | 0.494 (inactive) | 1.74 | -0.0471 | 0.609 | 0.712 | 1.45 |
| CCCc1cc2c(n1Cc1cc(F)cc(F)c1)C(C)C1CN(C(=O)c3ccccc3)C(C)(C(=O)OC)C21 (stereo not given) | 0.239 | -2.5 (inactive) | 0.335 (inactive) | 0.587 (inactive) | 1.31 (inactive) | 1.4 | 0.786 | 0.361 | 1.58 | -0.236 |
| CC(=O)n1cc(C(O)C2C=CC3C(=O)N(c4ccccc4)C(=O)C3N2Nc2ccc([N+](=O)[O-])cc2)c2ccccc21 (stereo not given) | 0.199 | -0.547 (inactive) | -0.197 (inactive) | -0.322 (inactive) | -0.647 (inactive) | 0.808 | -0.0371 | -0.268 | 0.475 | -0.0727 |
| COC(=O)[C@@]1(CCS(=O)(=O)c2ccccc2)N=C(c2ccc(OCCCO)cc2)O[C@H]1c1ccccc1CN=[N+]=[N-] | 0.351 | -2.7 (inactive) | 0.945 (inactive) | 1.38 (inactive) | -1.43 (inactive) | 0.415 | 0.0808 | 0.252 | 0.869 | 0.281 |
| COCCOC(=O)N1C(=O)[C@@]2(c3cc(C#Cc4ccc(OC)cc4)ccc31)[C@H](c1ccc(O)cc1)N1[C@H](c3ccccc3)[C@H](c3ccccc3)OC(=O)[C@H]1[C@@H]2C(=O)N1CCc2cc(OC)c(OC)cc2C1 | 0.164 | -1.93 (inactive) | -1.57 (inactive) | -1.42 (inactive) | -0.397 (inactive) | 1.25 | 0.0317 | 0.807 | 0.964 | 0.643 |
| CCCC=C(CCC)[C@@H](NC(=O)c1cccs1)c1ccc(C(F)(F)F)cc1 | 0.374 | -3.78 (inactive) | -0.407 (inactive) | -0.761 (inactive) | 0.796 (inactive) | 0.882 | 0.473 | 0.598 | 0.704 | 1.18 |
| O=C1O[C@H](c2ccccc2)[C@H](c2ccccc2)N2[C@H]1[C@@H](C(=O)N1CCCCCCC1)[C@]1(C(=O)Nc3ccc(C#CCCO)cc31)[C@H]2c1ccccc1OCCO | 2.73 | -3.61 (inactive) | 0.999 (inactive) | -0.698 (inactive) | -1.19 (inactive) | 4.08 | 2.33 | 3.84 | 3.83 | 2.53 |
| CCCC[C@@H]1C[C@H]1[C@@H](NC(=O)c1ccccc1)c1ccc(C(=O)OC)cc1 | 0.106 | -0.977 (inactive) | -0.485 (inactive) | 0.576 (inactive) | 0.0003 (inactive) | -0.279 | -0.018 | -2.83 | -0.686 | -1.11 |
| CCC(CC)C(O)C1C=CC2C(=O)NC(=O)C2N1Nc1ccc(Cl)cc1Cl (stereo not given) | 0.0146 | -0.776 (inactive) | 0.34 (inactive) | 0.243 (inactive) | -0.273 (inactive) | 0.673 | 0.225 | -0.167 | 0.418 | 0.463 |
| CCOC(=O)C[C@H]1[C@H](OC(=O)c2ccc(C(=O)c3ccccc3)cc2)[C@@H](NC(=O)c2ccccc2)c2cc(OCCCO)ccc2N1C(=O)c1ccc2ccccc2n1 | 0.152 | -0.0123 (inactive) | 0.0501 (inactive) | 3.66 (inactive) | -0.712 (inactive) | 1.22 | -0.0468 | 0.478 | 0.179 | -0.25 |
| C=C(C(=O)CC[C@@H](OC(=O)c1cccnc1)c1ccccc1OCCO)C(C)C | -0.0008 | -1.25 (inactive) | -0.0644 (inactive) | 8.13 (active) | 1.17 (inactive) | -0.405 | -0.0112 | 0.784 | 0.962 | 1.37 |
| COC(=O)C(CC#Cc1ccc2c(c1)[C@]1(C(=O)N2)[C@H](C(=O)Nc2nc3ccccc3s2)[C@H]2C(=O)O[C@H](c3ccccc3)[C@H](c3ccccc3)N2[C@@H]1c1ccccc1OCCO)C(=O)OC | 0.573 | -5 (inactive) | -0.438 (inactive) | 0.389 (inactive) | 0.372 (inactive) | 0.679 | 0.12 | 0.25 | 0.733 | 1.03 |
| COCCOC(=O)N1C(=O)[C@@]2(c3cc(C#CCNC(N)=O)ccc31)[C@H](C(=O)N1CCN(c3ncccn3)CC1)[C@H]1C(=O)O[C@H](c3ccccc3)[C@H](c3ccccc3)N1[C@@H]2c1ccc(OCCO)cc1 | 0.344 | 0.0164 (inactive) | -0.82 (inactive) | 1.04 (inactive) | -0.0748 (inactive) | 0.619 | 0.0154 | 1.44 | 0.453 | 0.911 |
| [N-]=[N+]=Nc1ccccc1[C@@H]1OC(c2ccc(OCCCO)cc2)=N[C@]1(CCS(=O)(=O)c1ccccc1)C(N)=O | 0.903 | -1.12 (inactive) | 0.378 (inactive) | 0.218 (inactive) | -1.09 (inactive) | 2.03 | 0.207 | 0.641 | 0.91 | -0.398 |
| COC(=O)C(CC#Cc1ccc2c(c1)[C@]1(C(=O)N2)[C@H](c2ccc(OCCO)cc2)N2[C@H](c3ccccc3)[C@H](c3ccccc3)OC(=O)[C@H]2[C@@H]1C(=O)N1CCc2cc(OC)c(OC)cc2C1)C(=O)OC | 0.714 | -0.6 (inactive) | 0.188 (inactive) | -0.0688 (inactive) | 2.19 (inactive) | 1.52 | 0.542 | 0.668 | 0.623 | 1.91 |
| COc1ccc(CCNC(=O)[C@@H]2c3ccccc3C(=O)N(Cc3ccccc3Cl)[C@H]2c2ccc(CO)cc2)cc1 | 0.177 | -0.124 (inactive) | 0.603 (inactive) | 0.701 (inactive) | -0.977 (inactive) | -0.001 | -0.0645 | 0.25 | 0.0327 | -0.214 |
| C#C[C@H](O[Si](C#Cc1ccc(Oc2ccccc2)cc1)(C(C)C)C(C)C)c1ccccc1 | 0.0942 | -0.868 (inactive) | -0.0203 (inactive) | 0.498 (inactive) | 1.7 (inactive) | 0.145 | -0.082 | 1.38 | 0.122 | 0.21 |
| COc1ccc([C@H]2OC[C@@H]3C[C@@H](Cc4ccccc4)C(=O)N32)cc1 | 0.157 | -0.316 (inactive) | 1.01 (inactive) | 0.978 (inactive) | 0.627 (inactive) | -0.679 | -0.0403 | 0.656 | 0.556 | 1.33 |
| CC(C)N1C(=O)C[C@@](C(=O)NCC(F)(F)F)(c2ccc([N+](=O)[O-])cc2)[C@H]1c1ccc(CO)cc1 | -0.492 | -4.06 (inactive) | -1.76 (inactive) | -0.761 (inactive) | -1.24 (inactive) | 0.14 | -0.128 | 0.894 | 0.0412 | 1.24 |
| Cc1nc2cc(Br)ccc2c(=O)o1 | 0.119 | -1.66 (inactive) | -1.06 (inactive) | -0.464 (inactive) | -1.27 (inactive) | 0.498 | 0.0319 | 0.842 | 0.642 | 0.113 |
| CC(C)(C)OC(=O)CC[C@]1(C(=O)N2CCOCC2)N=C(c2ccc(OCCCO)cc2)O[C@H]1c1ccccc1N=[N+]=[N-] | 0.846 | -0.884 (inactive) | 1.17 (inactive) | 1.31 (inactive) | -1.4 (inactive) | 1.42 | 0.236 | 0.64 | 1.7 | -0.371 |
| COc1cc(COC(C)=O)ccc1OC(C)=O | 1.27 | -1.68 (inactive) | -1.48 (inactive) | 1.42 (inactive) | 68.7 (active) | -0.114 | 0.257 | 0.343 | 0.141 | 0.857 |
| C=CCOC(=O)[C@H]1[C@@H]2C(=O)O[C@@H](c3ccccc3)[C@@H](c3ccccc3)N2[C@@H](c2ccc(OCCOC(=O)[C@H]3C[C@H]4C(=O)N[C@@H](CCCC[N+](C)(C)C)C(=O)N4[C@H]3c3ccc(O)cc3)cc2)[C@]12C(=O)Nc1ccc(I)cc12 | 0.232 | -0.326 (inactive) | -0.615 (inactive) | 0.415 (inactive) | -0.226 (inactive) | 0.134 | 0.0759 | 1.39 | -0.243 | 2.22 |
